Screens from PubChem BioAssay.
Rab9 promoter act = Rab9 promoter activation; Huh7 Rab9 promoter-luciferase reporter, luminescence, 24 h; Potency, µM (doses to about 9.22 µM), for inactives: at the top dose activation, negative = inhibition, hits mostly activators; 320,000 compounds, 2.8% hits; further: % of control where 0% means no effect; nearly all actives have a fitted effect of over 60% in size
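Luminescence read-out: Huh7 cells stably expressing Rab9-luciferase, treated 24 h with compound at 37 °C, then lysed with luciferase reagent for 10 min at ambient before reading.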
ELG1 genotox = induces genotoxicity in HEK293T cells with luciferase-tagged ELG1; HEK293T ELG1-luciferase reporter, luminescence, 16 h; Potency, µM (series often up to 46 µM), inactives show at the highest dose activity change, positive = activation, usual class: activators; 330,000 compounds, 1.3% hits; AID 504466; further: % of control where 0% means no effect; nearly all actives have a fitted effect of over 60% in size
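Luminescence read-out: rising ELG1-luciferase signal, reflecting elevated ELG1 protein under genetic stress, flags genotoxic compounds. Cells were treated for 16 hr at 37 °C before ONE-Glo detection.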
FLuc modulator = firefly luciferase modulation, counter-screen for miR-21 project | Potency, µM (highest dose often 57.5 µM), inactives show at the highest dose activity change, negative = inhibition, usual class: inhibitors | 360,000 compounds, 6.9% hits | P08659 | AID 588342 | purified FLuc, Km substrates, luminescence inhibition;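 further: plate controls were vehicle for no effect and reference inhibitor for full effect; nearly all actives have a fitted effect of over 55% in size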
Target sequence (P08659 whole entry, looked up): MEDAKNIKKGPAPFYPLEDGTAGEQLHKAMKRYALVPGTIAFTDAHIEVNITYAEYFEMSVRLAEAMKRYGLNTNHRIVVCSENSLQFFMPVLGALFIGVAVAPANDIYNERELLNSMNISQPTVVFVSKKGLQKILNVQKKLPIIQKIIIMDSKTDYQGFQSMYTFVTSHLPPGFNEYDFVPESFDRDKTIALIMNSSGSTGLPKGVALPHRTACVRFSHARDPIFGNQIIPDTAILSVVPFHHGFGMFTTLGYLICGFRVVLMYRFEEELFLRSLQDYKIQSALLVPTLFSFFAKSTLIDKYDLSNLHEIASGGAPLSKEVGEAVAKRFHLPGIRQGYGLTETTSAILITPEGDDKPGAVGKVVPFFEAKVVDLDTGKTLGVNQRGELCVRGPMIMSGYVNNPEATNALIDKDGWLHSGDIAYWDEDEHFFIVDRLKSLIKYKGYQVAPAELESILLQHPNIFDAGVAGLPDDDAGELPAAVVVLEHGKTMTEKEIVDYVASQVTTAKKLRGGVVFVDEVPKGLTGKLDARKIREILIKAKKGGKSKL
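Biochemical qHTS of compounds, final roughly 60 µM downward over six points, against 10 nM purified firefly luciferase using Km concentrations of substrates (10 uM D-luciferin, 10 uM ATP) in Tris acetate pH 7.5 buffer; luminescence output.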
NPC1 prom act = NPC1 promoter activation; Huh7 NPC1 promoter luciferase reporter, 24 h; Potency, µM (titrated, usually from 9.22 µM), for inactives: at the highest dose activation, usual class: activators; 320,000 compounds, 2.4% hits; AID 485313; further: % of control where 0% means no effect; nearly all actives have a fitted effect of over 60% in size
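Cells: Huh7 expressing luciferase under the NPC1 promoter, 1500/well. Seeded 2 h, compound added, incubated 24 h at 37 °C. Luciferase reagent, 10 min ambient, then luminescence.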
ELG1 DNA repair = inhibitors of ELG1-dependent DNA repair in HEK293T cells; 330,000 compounds, 2.3% hits; HEK293T ELG1-luciferase reporter, luminescence, 16 h; DNA damage induced by 5-fluorouridine; Potency, µM (series often up to 46.1 µM), for the others: top-dose activity change, negative = inhibition, usual class: inhibitors; further: on the % scale 0 is the no-effect control and ±100 the full control effect; nearly all actives have a fitted effect of over 55% in size
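Step one: seed 2,000 cells per well. Step two: pin-transfer compound or DMSO alongside 5-fluorouridine. Step three: incubate 16 hr, 37 °C, 5% CO2. Step four: add ONE-Glo, wait 30 min, read luminescence.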
SMN2 splice up = SMN2 splice variant enhancement. HEK293 SMN2-luciferase splicing reporter, luminescence, 30-36 h. Potency, µM (doses to about 46.1 µM), for the others: at the top dose activity change, positive = activation, hits mostly activators. 210,000 compounds, 2.8% hits. AID 1458; further: % of control where 0% means no effect; nearly all actives have a fitted effect of over 55% in size
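HEK293 cells carry an SMN2 […]–luciferase reporter in which exon 7 inclusion puts luciferase in frame. Cells were plated 10-12 h before compound addition, then incubated 30-36 h at 37C. ONE-Glo luminescence was read; sodium butyrate at 4.5 mM final served as control.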
Numbers without * were called inactive; ? = inconclusive; / = no result given. Hits are enriched below; roughly 9.3% of the tested compounds scored in any of these assays. The call rests on the fitted dose curve; in most records, active means well fitted curve in the direction sought with a large enough effect; inconclusive means small, poorly fitted or top-dose-only effect, or another doubt; inactive means no such curve, though single readings can be large; an effect the other way counts as inactive or inconclusive. Potency means the concentration at half of the fitted maximal effect.

SMILES	Rab9 promoter act	ELG1 genotox	FLuc modulator	NPC1 prom act	ELG1 DNA repair	SMN2 splice up
CCN(CC(=O)Nc1ccc2c(c1)OCCO2)C(=O)c1ccc(Cl)cc1Cl	1.4µM*	?	7.6µM*	4µM*	?	/
CCCOc1ccc(-c2csc3nc[nH]c(=O)c23)cc1	1.6µM*	?	?	3.2µM*	?	/
CC(=O)Oc1ccc(Oc2ccc(-c3noc(C)n3)cc2)cc1	?	23µM*	?	11%	?	?
CCn1c(SCC(O)c2ccccc2)nnc1-c1ccccc1 (stereo unspecified)	?	13%	?	22%	?	23%
CCCOc1ccc(/C=N/NC(=O)c2nnn(-c3nonc3N)c2-c2cccs2)cc1OC	-2%	-9%	11µM*	15%	-12%	/
Cc1ccc(Cl)cc1N1CCN(c2ncnc3c2nc2n3CCCCC2)CC1	/	/	-2%	/	/	/
CCOC(=O)CNC(=O)CNC(=O)c1ccc(OC(C)C)cc1	2%	12%	-17%	9%	?	/
CC(CNC(=O)CCCn1c(=O)c2cccn2c2ccc(F)cc21)c1ccccc1 (stereo unspecified)	/	/	1%	/	/	/
CC1CCCCN1Cc1c(O)ccc2c(=O)c(-c3ccccc3)coc12 (stereo unspecified)	-2%	0%	-4%	5%	-8%	-7%
Clc1ccccc1N=C1NN=C(c2cccs2)CS1	2µM*	?	12µM*	3.2µM*	?	8.9µM*
CC[n+]1c(/C=C/c2ccc(OC)c(OC)c2)ccc2ccccc21	5%	10µM*	3.4µM*	15%	?	/
COc1ccc(OCc2cc(C(=O)N3CCCCCC3)no2)c(Cl)c1	?	?	19µM*	?	?	/
Cc1cccc(N=Nc2ccc(O)c3ncccc23)c1	-3%	12µM*	11µM*	13%	?	-51%
CCN(CC)S(=O)(=O)c1ccc(OC(C)C)c(NC(=O)c2c3c(nc4ccccc24)CCN(Cc2ccccc2)C3)c1	-6%	-9%	0%	0%	5.8µM*	-17%
Cc1cccc(C)c1NC(=O)Cn1c(=O)n(CCCC(=O)NCc2ccco2)c(=O)c2sccc21	1%	-2%	-5%	1%	-12%	/
COc1cc(OC)c(OC)cc1/C=N/n1c(C)nc2ccccc2c1=O	2%	-2%	1%	2%	-4%	/
COC(=O)CCCCCN1C(=O)/C(=C\c2ccncc2)SC1=S	-5%	-7%	-1%	3%	4%	/
Cc1cc(C(=O)COC(=O)C2=NNC(=O)CC2)c(C)n1-c1ccccc1	4%	4%	1.9µM*	-4%	?	-4%
O=C(NNc1ccccc1)Nc1ccccc1F	-5%	4%	19µM*	1%	4%	/
O=C(Nc1ccccc1C(=O)O)c1ccc(NC(=O)C2CCCCC2)cc1	13%	-14%	9.5µM*	3%	2%	/
O=C(O)c1ccc(NC(=O)c2cccc(NC(=O)c3cccs3)c2)cc1	15%	0%	?	1%	0%	/
COc1ccc(CNC(=O)COC(=O)c2cccc(S(=O)(=O)N3CCOCC3)c2)cc1	-3%	-4%	0%	0%	-1%	/
Brc1ccc(-c2ccc(/C=N/Nc3nncc(-c4ccccc4)n3)o2)cc1	-1%	-1%	-11%	2%	?	-4%
CC(=O)N/C(N)=N/c1nc2cc([N+](=O)[O-])ccc2o1	3.2µM*	?	?	?	?	/
